According to PubChem BioAssay (NCATS):
Inconclusive results are not listed. Values without a mark were called inactive. Activity calls are given as the source filed them. Calls come from the whole dose curve; as a rule, active = well fitted inhibition curve with a large enough effect; inconclusive = small, poorly fitted or top-dose-only effect; inactive = no such curve, though single readings can be large or run the other way.

tested on: not listed separately; experiment: qHTS to identify inhibitors of the type 1 interferon - major histocompatibility complex class I in skeletal muscle: primary screen against the NCATS Mechanism Interrogation Plate v5.0 (MIPE) Libary (AID 1347411); conditions: iHSKM cells + IFN-b, HiBiT-tagged MHC-I luminescence, 24 h; series mostly up to 45.8 µM; activity change, negative = inhibition: at the top concentration; note: nearly all actives have a fitted effect of over 65% in size; note: potency is the fitted concentration of half-maximal effect;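 for activity change, negative = inhibition: plate controls were vehicle for no effect and reference inhibitor for full effect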
Procedure, shortened: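 Seed engineered human myoblasts (HLA-B HiBit) in medium without dexamethasone containing 4 ng/ml IFN-beta; after 1 hr add compound titrations (top 46 uM final). Incubate 24 hrs at 37 C, lyse 10 min with HiBiT reagent, read luminescence.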

First: CC[C@@H]([C@H](C)O)n1ncn(-c2ccc(N3CCN(c4ccc(OCC5CO[C@@](Cn6cncn6)(c6ccc(F)cc6F)C5)cc4)CC3)cc2)c1=O (stereo partly drawn)
Second: CN(C(Cc1ccc(OS(=O)(=O)c2cccc3cnccc23)cc1)C(=O)N1CCN(c2ccccc2)CC1)S(=O)(=O)c1cccc2cnccc12 (stereo not drawn)
The “activity change, negative = inhibition” value of the first is lower: -4.4% for the first, 3.42% for the second.

First: CO[C@@H]1C(N(C)C(=O)c2ccccc2)C[C@H]2O[C@]1(C)n1c3ccccc3c3c4c(c5c6ccccc6n2c5c31)C(=O)NC4=O (stereo partly drawn)
Second: CC(C)(OCc1nn(Cc2ccccc2)c2ccccc12)C(=O)O
The “activity change, negative = inhibition” value of the first is lower: -40.5% for the first, -13.5% for the second.

Compared with `CN1C(=O)C[C@H](C(=O)N[C@@H](Cc2cnc[nH]2)C(=O)N2CCC[C@@H]2C(N)=O)NC1=O`, `CCC[C@H](N[C@@H](C)C(=O)N1[C@@H]2CCCC[C@H]2C[C@H]1C(=O)O)C(=O)OCC` is lower in “activity change, negative = inhibition” value: -2.68% for the first, -21.3% for the second.

Compared with `Cn1c(=O)c(Oc2ccc(F)cc2F)cc2cnc(NC3CCOCC3)nc21`, `CNC(=O)c1c(-c2ccc(F)cc2)oc2cc(N(CCO)S(C)(=O)=O)c(C3CC3)cc12` is lower in “activity change, negative = inhibition” value: -4.83% for the first, -9.35% for the second.

Compared with `NC(=O)c1noc([C@H](CCCC2CCCCC2)CC(=O)NO)n1`, `O=C(NCCCCN1CCOCC1)c1cc2ccccc2o1` is higher in “activity change, negative = inhibition” value: -20.9% for the first, 2.12% for the second.

First: CN(C)CCCNC(=O)c1ccc(-c2cc(O)c3ncccc3c2)cc1
Second: Cc1ccc(C2=Nc3ccc(Cl)cc3OC2)cc1
The “activity change, negative = inhibition” value of the first is lower: 0.779% for the first, 7.45% for the second.

Going from `CC1=C(C(=O)Nc2cc3cn[nH]c3cc2F)C(c2ccc(C(F)(F)F)cc2)CC(=O)N1` (stereo not drawn) to `NC(=O)c1ccc(N(C(N)=O)c2c(F)cccc2F)nc1-c1ccc(F)cc1F`, the “activity change, negative = inhibition” value falls from -20.8% to -21.4%.

First: CCOC(=O)c1c(CSc2ccccc2)n(C)c2cc(Br)c(O)c(CN(C)C)c12
Second: COc1ccc(-c2oc3c(CC=C(C)C)c(O)cc(O)c3c(=O)c2O)cc1
The “activity change, negative = inhibition” value of the first is higher: -11.2% for the first, -23.6% for the second.

Compared with `CNC(=O)[C@H](Cc1ccccc1)NC(=O)[C@H](CC(C)C)[C@H](CSc1cccs1)C(=O)NO`, `CC(C)C[C@@H](N)[C@H](O)C(=O)N[C@H](C(=O)N[C@H](C(=O)N[C@@H](CC(=O)O)C(=O)O)C(C)C)C(C)C` is lower in “activity change, negative = inhibition” value: 18.6% for the first, 8.43% for the second.

First: CN(C)N=Nc1nc[nH]c1C(N)=O
Second: CN1CC(=O)NC1=NC(=O)Nc1cccc(Cl)c1
The “activity change, negative = inhibition” value of the first is higher: -3.71% for the first, -16% for the second.

Going from `Cc1ccccc1C(C(=O)NC1CCCCC1)N(C(=O)CNc1ccc(C#N)cc1)c1cccc(F)c1` (stereo not drawn) to `CC1=C(CC(=O)O)c2cc(F)ccc2C1=Cc1ccc(S(C)=O)cc1` (stereo not drawn), the “activity change, negative = inhibition” value falls from -2.15% to -10.4%.

Going from `CCCCCCCCCCCCCCCC(=O)O[C@H]1[C@@H](O)[C@@H](O)[C@@H]([C@H](NC(=O)[C@@H]2C[C@@H](CCC)CN2C)[C@H](C)Cl)O[C@@H]1SC` to `Cc1ccc2c(=O)c3cccc(CC(=O)O)c3oc2c1C`, the “activity change, negative = inhibition” value falls from 5.8% to 0.553%.

Going from `NS(=O)(=O)c1cc(Cl)c(Cl)c(S(N)(=O)=O)c1` to `N[C@@H](CC(=O)N1CCn2c(nnc2C(F)(F)F)C1)Cc1cc(F)c(F)cc1F`, the “activity change, negative = inhibition” value falls from 2.26% to -28.3%.

With `Cc1cccc(Nc2nc(N[C@@H]3CCCC[C@H]3N)ncc2C(N)=O)c1` the Potency was 13.1 µM (active).
With `N#CC(c1ccnc(NCCc2cccnc2)n1)c1nc2ccccc2s1` (stereo not drawn) the Potency was 14.7 µM (active).
With `COc1cc2nccc(Oc3ccc(NC(=O)Nc4ccc(F)cc4F)c(F)c3)c2cc1OC` the Potency was 10.4 µM (active).

In the case of `NCC1CCC(C(=O)O)CC1` (stereo not drawn), the “activity change, negative = inhibition” value is reported as -16.3% [at 15.5 µM].

target: Protein phosphatase 1D (Homo sapiens) (UniProt O15297); experiment: RapidFire Mass Spectrometry qHTS Assay for Modulators of WT P53-Induced Phosphatase 1 (WIP1) (AID 1347424); conditions: WIP1 dephosphorylation of phosphopeptide, RapidFire MS; series mostly up to 63 µM; activity change, negative = inhibition: at the top concentration;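 note: amount of dephosphorylated VEPPL-S-QETFS peptide product formed by WIP1; plate controls were DMSO wells for no effect and GSK830371 inhibitor control at 10 µM for full effect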
Procedure, shortened: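 Mass-spectrometric measurement of dephosphorylated peptide after a 5 min room-temperature reaction of 10 nM WIP1 with 2 uM phosphopeptide, following 1 h compound preincubation in 30 mM MgCl2 buffer.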

Sequence of Protein phosphatase 1D (Homo sapiens) (O15297 whole entry, looked up): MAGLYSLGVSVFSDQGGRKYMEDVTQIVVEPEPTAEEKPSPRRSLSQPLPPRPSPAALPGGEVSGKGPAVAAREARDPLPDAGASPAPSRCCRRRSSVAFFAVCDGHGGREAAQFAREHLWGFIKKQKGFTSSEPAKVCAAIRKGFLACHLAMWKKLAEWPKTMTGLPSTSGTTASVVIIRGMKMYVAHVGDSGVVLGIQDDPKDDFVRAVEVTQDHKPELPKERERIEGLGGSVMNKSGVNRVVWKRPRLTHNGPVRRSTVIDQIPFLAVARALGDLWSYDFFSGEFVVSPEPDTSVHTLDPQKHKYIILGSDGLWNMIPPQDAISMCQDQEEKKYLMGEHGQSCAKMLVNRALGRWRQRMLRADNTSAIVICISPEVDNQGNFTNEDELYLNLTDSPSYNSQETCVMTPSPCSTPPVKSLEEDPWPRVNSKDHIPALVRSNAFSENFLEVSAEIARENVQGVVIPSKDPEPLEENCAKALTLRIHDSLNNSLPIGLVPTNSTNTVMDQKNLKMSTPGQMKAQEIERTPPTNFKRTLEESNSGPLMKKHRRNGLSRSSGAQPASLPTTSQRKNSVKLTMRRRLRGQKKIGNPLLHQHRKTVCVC

First: O[C@@H](COc1cccc2ncccc12)CN1CCN(C2c3ccccc3[C@@H]3[C@H](c4ccccc42)C3(F)F)CC1 (stereo partly drawn)
Second: O=C(CCCN1CCN(c2ccc(F)cc2)CC1)NC1c2ccccc2CSc2ccccc21 (stereo not drawn)
The “activity change, negative = inhibition” value of the first is higher: 7.69% for the first, -6.43% for the second.

In the case of `CCCCC[C@H](O)C=C[C@H]1[C@H](O)CC(=O)[C@H]1CC=CCCCC(=O)O`, the “activity change, negative = inhibition” value is reported as -2.87%.
